Source: PubChem (National Center for Advancing Translational Sciences (NCATS))
This is a sample that favours compounds with a hit; in the whole collection about 9.2% have one here.
HttQ103 aggreg = qHTS Multiplex Assay to Identify Dual Action Probes in a Cell Model of Huntington: Aggregate Formation (GFP) | PC12 HttQ103-GFP aggregates, Acumen cytometry, 40 h | Potency, µM (top dose mostly 46.1 µM), usual class: inhibitors | 220,000 tested, 1.1% active | AID 1688, 2009; active = well fitted curve in the direction sought with a large enough effect; inconclusive = small, poorly fitted or top-dose-only effect, or another doubt; inactive = no such curve, though single readings can be large; an effect the other way counts as inactive or inconclusive; also: nearly all actives have a fitted effect of over 60% in size
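Read-out: GFP aggregate count by laser scanning cytometer (488 nm excitation, 500-530 nm emission, 1–25 µm objects >6 SD above background). Cells: PC12, inducible HTTex1-Q103-GFP, 100 nM tebufenozide; compounds titrated.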
HPGD inh = qHTS Assay for Inhibitors of HPGD (15-Hydroxyprostaglandin Dehydrogenase) | AID 894, 2007 | Potency, µM, most hits filed as inhibitors | purified HPGD, NADH fluorescence kinetic, PGE2 substrate | 15-hydroxyprostaglandin dehydrogenase [NAD(+)] (Homo sapiens), P15428 | 150,000 tested, 4.3% active
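20 nM HPGD preincubated 15 min at room temperature with compound in 50 mM Tris-HCl pH 8, 0.01% Tween 20. Started with 1 mM NAD+ and 30 uM prostaglandin E2; NADH fluorescence (360/450 nm) read 5 times over 30-s intervals, last minus first.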
ALDH1A1 inh = qHTS Assay for Inhibitors of Aldehyde Dehydrogenase 1 (ALDH1A1); Purified ALDH1A1, NADH fluorescence, propionaldehyde substrate; Aldehyde dehydrogenase 1A1 (Homo sapiens), P00352; Potency, µM (series often up to 75.3 µM), hits mostly inhibitors; 220,000 tested, 7.3% active
Target sequence (P00352 whole entry, looked up): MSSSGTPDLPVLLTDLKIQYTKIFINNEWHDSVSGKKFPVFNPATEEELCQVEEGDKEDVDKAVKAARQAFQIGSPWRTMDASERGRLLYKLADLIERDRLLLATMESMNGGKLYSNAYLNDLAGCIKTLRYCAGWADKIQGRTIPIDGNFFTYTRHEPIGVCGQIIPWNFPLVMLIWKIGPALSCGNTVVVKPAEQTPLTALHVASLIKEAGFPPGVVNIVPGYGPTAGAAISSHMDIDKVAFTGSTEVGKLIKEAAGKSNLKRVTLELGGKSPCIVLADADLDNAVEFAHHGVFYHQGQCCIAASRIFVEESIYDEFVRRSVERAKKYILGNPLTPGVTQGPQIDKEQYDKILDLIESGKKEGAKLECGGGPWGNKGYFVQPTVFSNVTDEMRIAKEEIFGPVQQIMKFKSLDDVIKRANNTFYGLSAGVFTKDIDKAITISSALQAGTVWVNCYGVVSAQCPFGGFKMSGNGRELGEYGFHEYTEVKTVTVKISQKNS
HTT ATP protect = qHTS Multiplex Assay to Identify Dual Action Probes in a Cell Model of Huntington: Cytoprotection (ATP) | PC12 HTT-Q103 induced, cytoprotection, ATP luminescence, 40 h | Potency, µM (series often up to 56.4 µM), usual class: activators | 230,000 tested, 0.14% active | AID 1471, 2008; active = well fitted curve in the direction sought with a large enough effect; inconclusive = small, poorly fitted or top-dose-only effect, or another doubt; inactive = no such curve, though single readings can be large; an effect the other way counts as inactive or inconclusive; also: nearly all actives have a fitted effect of over 45% in size
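Readout: ATPlite luminescence (ATP level). Model: stable PC12, inducible Htt exon1 Q103-GFP. Inducer: tebufenozide, 100 nM final. Compounds: dose series. No G418 in medium.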
KDM4E inh = qHTS Assay for Inhibitors of Human Jumonji Domain Containing 2E (JMJD2E) | 230,000 tested, 1.6% active | JMJD2E catalytic domain, FDH-coupled NADH fluorescence (FDH is formaldehyde dehydrogenase) | Lysine-specific demethylase 4E (Homo sapiens), B2RXH2 | Potency, µM (top dose mostly 57.1 µM), usual class: inhibitors; also: nearly all actives have a fitted effect of over 50% in size
Lamin A splicing = qHTS Assay for Modulators of Lamin A Splicing; AID 1487, 2009; HeLa LMNA splicing GFP/RFP minigene ratio, 48 h; Potency, µM (doses to about 46.1 µM), hits mostly inhibitors; 200,000 tested, 0.01% active; active = well fitted inhibition curve with a large enough effect in the signal ratio, with a control signal flat, not every such curve was filed as active; inconclusive = small, poorly fitted or top-dose-only effect, or effect the other way, or a change in a side signal; the % refers to the signal ratio
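S3 HeLa stable clones carrying a lamin A-EGFP splicing minigene plus DsRed2 were seeded at 600 cells/well in Opti-MEM with 2% FBS, pin-dosed and incubated 48 h at 37°C. Acumen cytometry (488 nm) gave the GFP/RFP total-intensity ratio.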
Hits are given with their value; - = inactive; ? = inconclusive; . = no result given; [ ] = another dose, or the depositor's remark. Unless noted, calls follow the shape of the dose curve; as a rule, active = well fitted inhibition curve with a large enough effect (not every such curve was filed as active); inconclusive = small, poorly fitted or top-dose-only effect, or another doubt; inactive = no such curve, though single readings can be large or run the other way.

SMILES	HttQ103 aggreg	HPGD inh	ALDH1A1 inh	HTT ATP protect	KDM4E inh	Lamin A splicing
CCC(C)C1C(C#N)=C(N)OC2=C1C(=O)CC(C)(C)C2 (centres undefined)	-	-	11µM	-	-	-
CCCn1c(=S)[nH]c2cc(OC)c(OC)cc2c1=O	-	-	?	-	-	?
Oc1c(Cl)cc(C(c2cc(Cl)c(O)c(Cl)c2)C(c2cc(Cl)c(O)c(Cl)c2)c2cc(Cl)c(O)c(Cl)c2)cc1Cl	.	-	-[13.5 µM]	-[10 µM]	.	.
O=C(CCSCc1cccc(Cl)c1)NCCC1=CCCCC1	-	?	-	-[10 µM]	-	-
CC(=O)NNC(=S)NC(=O)c1cccc([N+](=O)[O-])c1	-	28µM	8.9µM	-[10 µM]	-	-
COc1cc2c(cc1NC(=O)c1cccnc1)CCCC2	-	-	28µM	-	-	-
CN1CSC2=C(C#N)C(c3cccc(OCc4ccccc4)c3)CC(=O)N2C1 (centres undefined)	-	14.1µM	7.94µM	-	-	?
Cn1c(SCC(=O)N2CCCc3ccccc32)nnc1-c1ccccc1	-	-	25µM	-	-	?
COC(=O)c1ccc2c(=O)n(CCCN3CCCC3=O)c(=S)[nH]c2c1	-	?	?	-[0.074 µM]	-	-
CCOC(=O)c1ccc(NC(=O)CSc2nnnn2C2CCCCC2)cc1	-	-	-	-[1.9 µM]	-	-
COc1ccc(Oc2ncc3nc(-c4cn(C)c5ccccc45)c(=O)n(CCC#N)c3n2)cc1	.	-	-	-	.	.
COc1ccc2cc(S(=O)(=O)N3CCCCC3)ccc2c1S(=O)(=O)N1CCCCC1	-	-	0.178µM	-[0.074 µM]	-	?
COC(=O)CSc1ccc(S(=O)(=O)N2CCCCCC2)cc1[N+](=O)[O-]	-	.	10µM	-	-	.
CCOC(=O)C(=CNNc1ccccc1)C(=O)OCC	-[9.22 µM]	.	.	-[10 µM]	-	.
COc1cc(/C=C/C(=O)O)cc2c1OCCO2	-	.	?	-	?	-
COc1ccc(Cc2nnc(N)s2)cc1	-	28µM	?	-	-	?
CCC(C(=O)OCn1nnc2ccccc2c1=O)c1ccccc1 (centres undefined)	-	.	-	-	-	?
Cc1ccc(C(=O)COC(=O)C(Cc2c[nH]c3ccccc23)NC(=O)c2ccc(C(C)(C)C)cc2)cc1 (centres undefined)	.	.	.	.	.	-
Cc1oc(-c2ccccc2)nc1CSc1nc2c(c(=O)[nH]1)CCC2	-	4.5µM	-	.	-	-
N#Cc1cccc(NC(=O)N2CC[C@@]3(CCCN(C(=O)c4csnn4)C3)C2)c1	.	-	-	?	.	.
Cc1ccc(C)c(CSc2nnc(-c3cccnc3)o2)c1	-	25µM	?	-[10 µM]	-	-
CNC(=S)/N=C/NOCc1ccc(Cl)cc1Cl	7.9µM	.	-	-[10 µM]	-	-
CC(=O)c1cccc(NC(=O)/C(=C\c2cccnc2)NC(=O)c2ccco2)c1	-	.	-	.	-	.
N=c1sc2ccccc2n1CCS (tested in a mixture with another compound)	.	-	?	-[10 µM]	.	.
O=c1ccc2cc(S(=O)(=O)NCc3ccc(Cl)cc3)ccc2[nH]1	.	.	.	.	.	-
O=C(NNc1c2ccccc2nc2ccccc12)c1ccc(O)cc1O	10µM	-	-	-	?	-
CN(C)C[C@H]1CCC[C@@H](CN(C)C)C1=O	.	-	-[13.5 µM]	-[10 µM]	.	.
CCOc1cc(C2C(C#N)=C(N)SC(N)=C2C#N)ccc1OCCN1CCOCC1	?	22µM	7.9µM	-[0.074 µM]	-	-
O=C(c1cnn(C(=O)COc2ccc(Cl)cc2)c1)c1ccccc1O	-	-	4.5µM	-[10 µM]	-	-
